Calls of active or inactive are those of the source.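 Rule for the calls, unless noted: active = mean z-score across replicates of 1.96 or higher in either the MELAS or the Rieske mutant cell line; inactive = the rest.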
What was measured:
[1] = MELAS cybrid and Rieske KO viability enhancers – cell-based, MELAS cybrids, Rieske KO mouse fibroblasts, CellTiter-Glo, primary screen (AID 1508586); settings: low glucose;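 note: z relative to plate mean and SD of compound and empty wells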
[2] = galactose survival enhancers in mitochondrial complex I cybrids – cell-based, galactose medium, ATP luminescence, primary screen (AID 1645843;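 active = z-score of at least 1.8 in each of two replicates, scored against plate mean and spread of sample wells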;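 note: positive z means more ATP and so rescue of galactose-driven cybrid death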); settings: complex I mutant cybrid cells, 72 h, stronger effect = higher value
[3] = liver-stage malaria parasite load reduction – cell-based, known kinase inhibitor set, luminescence, hepatoma host viability (AID 624392; call rule not given here;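 note: infected cells incubated roughly two days before readout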); settings: Plasmodium liver stage in hepatoma cells, luciferase luminescence, concentration not given here; liver cell % of control: measured here: host liver cell viability; parasite % of control: stronger effect = lower value
[4] = altered dexamethasone sensitivity, NF-kB reporter, cell-based, luciferase, IL-1B stimulus (AID 624486; call rule not given here;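 for percent of negative control (+Dex): 100% = mean signal of vehicle control wells on the plate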); settings: IL-1B + dexamethasone, luminescence; percent of negative control (+Dex): actives lie on both sides, concentration not given here; z-score: measured here: IL-1B alone, no Dex
[5] = C. elegans survival during P. aeruginosa infection – whole organism (AID 651566; call rule not given here;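 note: tested at 14 µM; sign flipped so higher z means a lower ratio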); settings: C. elegans killed by P. aeruginosa, survival ratio
[6] = pro-inflammatory signaling induction in mouse macrophages – cell-based, murine, luminescence (AID 652131; call rule not given here); settings: murine macrophage pro-inflammatory reporter, stronger effect = higher value
[7] = MELAS cybrid survival, CellTiter-Glo 48 h, stronger effect = higher value
[8] = Rieske KO mouse fibroblast survival, CellTiter-Glo 72 h

CC(C)N1CCN(C(=O)c2cc(-c3ccccc3)cc(S(=O)(=O)N3CCSCC3)c2)CC1
z-score [1, 7]: -0.246 (inactive)
z-score [1, 8]: -0.306
z-score [2]: 1.2 (inactive)

C=CCn1nc(C(=O)N2CCOCC2)c2c1CCC(NCc1ccc(Cl)s1)C2 (configuration not stated)
z-score [1, 7]: -0.625 (inactive)
z-score [1, 8]: -0.989
z-score [2]: 0.86 (inactive)

Cc1nc2sccn2c1CN1CCC2(CC1)C(=O)N(CC(C)C)C(=O)N2CCc1ccccc1
z-score [1, 7]: -0.397 (inactive)
z-score [1, 8]: -0.675
z-score [2]: 0.34 (inactive)

Cc1ccc(N2CCN(C3CCc4c(c(C(=O)N5CCSCC5)nn4C)C3)CC2)c(C)c1 (configuration not stated)
z-score [1, 7]: -0.0351 (inactive)
z-score [1, 8]: -0.612
z-score [2]: 0.195 (inactive)

CC(C)CN1CC(OCc2cccc(F)c2)CN(C(=O)Cn2cnc3ccccc3c2=O)CC1=O (configuration not stated)
z-score [1, 7]: -0.0292 (inactive)
z-score [1, 8]: 0.00727
z-score [2]: -0.43 (inactive)

COc1ccc(-c2[nH]ncc2CN2CCC3(CC2)C(=O)N(C(C)C)C(=O)N3CCC(C)C)cc1
z-score [1, 7]: 0.0083 (inactive)
z-score [1, 8]: -0.0351
z-score [2]: 0.975 (inactive)

COC1CN(C(=O)Cn2nc(-c3ccccc3)c3ccccc3c2=O)CC(=O)N(Cc2ccccc2)C1 (configuration not stated)
z-score [1, 7]: -0.199 (inactive)
z-score [1, 8]: 0.0204
z-score [2]: 1.58 (inactive)

COc1ccc(C[C@@H]2NC(=O)[C@H]3CN(C(=O)Oc4ccc(Cl)cc4)CCN3C2=O)cc1
z-score [1, 7]: -0.205 (inactive)
z-score [1, 8]: 0.551
z-score [2]: -1.58 (inactive)

COCC(=O)Nc1c(C(=O)OC)n(CCC(C)C)c2ncc(NC(C)CCn3cccn3)cc12 (configuration not stated)
z-score [1, 7]: 0.765
z-score [1, 8]: 4.41
z-score [2]: -0.21 (inactive)

COc1cccc2ccc(CN3CCC4(CC3)C(=O)N(CCc3ccccc3)C(=O)N4C)nc12
z-score [1, 7]: -0.413 (inactive)
z-score [1, 8]: 1.51
z-score [2]: 0.055 (inactive)

CCOC(=O)c1nn(Cc2ccccn2)c2c1CN(Cc1ccc(NC(C)=O)s1)CC2
z-score [1, 7]: -0.809 (inactive)
z-score [1, 8]: -0.0726
z-score [2]: 0.55 (inactive)

Cn1cc(CN2CC(OCc3cccnc3)CN(Cc3cn[nH]c3-c3ccccc3)CC2=O)cn1 (configuration not stated)
z-score [1, 7]: -0.178 (inactive)
z-score [1, 8]: -0.506
z-score [2]: 0.715 (inactive)

COCCN1C(=O)N(C(C)C)C(=O)C12CCN(Cc1c(F)cccc1Cl)CC2
z-score [1, 7]: -0.424 (inactive)
z-score [1, 8]: -0.375
z-score [2]: 2.07 (inactive)

CC(C)C[C@H]1C(=O)N2CCN(Cc3cccc4ncccc34)C[C@@H]2C(=O)N1C
z-score [1, 7]: -0.521 (inactive)
z-score [1, 8]: -0.107
z-score [2]: -0.23 (inactive)

NCCCC[C@@H]1NC(=O)[C@@H]2C[C@H](NC(=O)c3sccc3Cl)CN2C1=O
z-score [1, 7]: -0.4 (inactive)
z-score [1, 8]: -0.67
z-score [2]: -0.915 (inactive)

O=C(NCCn1ccnc1)c1cc(NCC2CC=CCC2)cc(S(=O)(=O)N2CCCC2)c1 (configuration not stated)
z-score [1, 7]: -0.174 (inactive)
z-score [1, 8]: -0.234
z-score [2]: -0.94 (inactive)

Cc1c(CN2CC(=O)N(Cc3ccccc3)CC(O)C2)c(=O)n(-c2ccccc2)n1C (configuration not stated)
z-score [1, 7]: 0.325 (inactive)
z-score [1, 8]: -0.72
z-score [2]: 0.83 (inactive)

CCn1nc(C(=O)N2CCCC2)c2c1CCC(NCCC1=CCCCC1)C2 (configuration not stated)
z-score [1, 7]: 1.1 (inactive)
z-score [1, 8]: -0.76
z-score [2]: -1.23 (inactive)

CC(C)CNC(=O)[C@@H]1C[C@H](CN2CCOCC2)CN(Cc2ccncc2)C1
z-score [1, 7]: -0.456 (inactive)
z-score [1, 8]: -0.738
z-score [2]: -0.6 (inactive)

CCC(C)C(=O)Nc1c(C(=O)OC)n(CC2CCCO2)c2ncc(NC3CCSC3)cc12 (configuration not stated)
z-score [1, 7]: -0.0694 (inactive)
z-score [1, 8]: 1.01
z-score [2]: -0.775 (inactive)

COC(=O)c1c(NC(=O)Cc2ccccc2)c2cc(NCc3nccs3)cnc2n1CC(C)C
z-score [1, 7]: -0.876 (inactive)
z-score [1, 8]: 1.74
z-score [2]: -1.62 (inactive)

CC1=C(CCN2CCC3(CC2)C(=O)N(C(C)C)C(=O)N3C)C(C)(C)CCC1
z-score [1, 7]: -0.0598 (inactive)
z-score [1, 8]: -0.31
z-score [2]: 1.89 (inactive)

CCN(CC)CCNC(=O)c1cc(-c2cc(C)cs2)cc(S(=O)(=O)N2CCOCC2)c1
z-score [1, 7]: -0.44 (inactive)
z-score [1, 8]: -0.00741
z-score [2]: 1.25 (inactive)

CC(C)[C@@H]1NC(=O)[C@@H]2C[C@H](NC(=O)c3cccc(Cl)c3)CN2C1=O
z-score [1, 7]: 9 (active)
z-score [1, 8]: -0.848
z-score [2]: -0.675 (inactive)

COC(=O)c1c(NC(=O)CCc2ccccc2)c2cc(NC(C)C(C)(C)O)cnc2n1C (configuration not stated)
z-score [1, 7]: -1.19 (inactive)
z-score [1, 8]: -0.398
z-score [2]: -0.305 (inactive)

CN(C)CCCNC(=O)[C@@H]1C[C@H](CN2CCOCC2)CN(Cc2ccc3ccccc3c2)C1
z-score [1, 7]: -0.234 (inactive)
z-score [1, 8]: -0.142
z-score [2]: 0.05 (inactive)

CCN1C(=O)N(CC(N)=O)C(=O)C12CCN(CC(C)Cc1ccc3c(c1)OCO3)CC2 (configuration not stated)
z-score [1, 7]: 0.0615 (inactive)
z-score [1, 8]: -0.343
z-score [2]: 1.17 (inactive)

Cc1csc(-c2cc(C(=O)NCCC3CCCN3C)cc(S(=O)(=O)N3CCOCC3)c2)c1 (configuration not stated)
z-score [1, 7]: 4.59 (active)
z-score [1, 8]: -0.54
z-score [2]: -1.3 (inactive)

COc1cc(/C=C/CN2CC(=O)N(C(C)C)CC(OCc3noc(C)n3)C2)ccc1O (configuration not stated)
z-score [1, 7]: -0.167 (inactive)
z-score [1, 8]: -0.562
z-score [2]: -1.32 (inactive)

C[C@H](O)[C@H]1NC(=O)[C@@H]2C[C@H](NC(=O)Nc3cccc(F)c3)CN2C1=O
z-score [1, 7]: 0.0941 (inactive)
z-score [1, 8]: 0.103
z-score [2]: -0.26 (inactive)

CCc1nc(CNc2cc(C(=O)Nc3ccc4c(c3)CCC4)cc(S(=O)(=O)NC)c2)c(C)[nH]1
z-score [1, 7]: -0.12 (inactive)
z-score [1, 8]: -0.343
z-score [2]: 0.065 (inactive)

CCn1nc(C(=O)N2CCCCC2)c2c1CCC(NCc1ccc3c(c1)OCO3)C2 (configuration not stated)
z-score [1, 7]: -0.251 (inactive)
z-score [1, 8]: 0.426
z-score [2]: -1.14 (inactive)

CS(=O)(=O)CCNCc1ccoc1-c1ccc2ncnc(Nc3ccc(OCc4ccccc4)cc3)c2c1
liver cell % of control [3]: 97.4%
parasite % of control [3]: 112% (inactive)
percent of negative control (+Dex) [4]: 80% (inactive)
z-score [4]: -0.675
z-score [5]: 0.33 (inactive)
z-score [6]: 3.01 (inactive)
z-score [1, 7]: 0.221 (inactive)
z-score [1, 8]: -0.404

CCCCNC(=O)[C@@H]1C[C@H](CN2CCOCC2)CN(Cc2ccc(OC)c(OC)c2)C1
z-score [1, 7]: -0.184 (inactive)
z-score [1, 8]: 0.521
z-score [2]: 1.15 (inactive)
